Reference: PubChem BioAssay AID588473 (Sanford-Burnham Center for Chemical Genomics, 2011)
Out of some 350,000 compounds screened, about 1,600 (0.46%) were called active.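 The calls were made as follows: active = activation of at least 50%, plus an integration ratio under a set limit after plate pattern correction; inactive = the rest.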 Shown is part of a subset that was picked to be rich in actives.

Test system: CRF-binding protein / CRF receptor 2 complex (human)
Experiment: activators of CRF-R2 with CRF-BP – cell-based, HEK293, calcium dye fluorescence, uHTS, primary screen (AID 588473);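 also: plate controls were neutral control wells without compound for no effect and CRF at EC100 for full effect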
Settings: calcium dye fluorescence (FLIPR), at 13.2 µM, stronger effect = higher value

`COc1ccc(N2C(=O)/C(=C/c3ccco3)C(=O)NC2=S)cc1` was tested. Which activation did it give?
Its activation is 4.87% (inactive).

`CCCCC(=O)N/N=C/c1c(O)n(CCC2=CCCCC2)c(=O)[nH]c1=O` was tested. Which activation did it give?
The activation was 0.08% (inactive).

For `CN1CCN(Cc2ccc(OC(F)(F)F)cc2)CC1`, which activation is on record?
Its activation is -0.02% (inactive).

Which activation does the source give for `COc1ccc(C2NCc3ccc4c(c3-n3cccc32)OCO4)cc1OC` (stereo not given) here?
The activation was -1.07% (inactive).

For `CCCCCn1c(=O)c(C(=O)NCc2ccccc2)c(O)c2ccccc21`, which activation is on record?
The activation was 4.58% (inactive).

`COC(=O)N(c1ccc(OC)cc1)P1(=S)OCCC(C)O1` (stereo not given) was tested. Which activation did it give?
Its activation is -2.1% (inactive).

How did the activation turn out when `Cc1nc2ccccn2c1P(=S)(N1CCCCC1)N1CCCCC1` was run?
Its activation is 63.2% (active).

For `COc1cccc(N2C(=O)NC(=O)/C(=C\c3ccc([N+](=O)[O-])s3)C2=O)c1`, which activation is on record?
Its activation is 4.02% (inactive).

How did the activation turn out when `O=C(c1cc(S(=O)(=O)N2CCOCC2)ccc1F)N1CCC2(CC1)OCCO2` was run?
Its activation is 2.62% (inactive).

`CCOP(=S)(OCC)C(O)CCCCCn1c(=O)c(F)cn(C2CCCO2)c1=O` (stereo not given) was tested. Which activation did it give?
Its activation is -3.57% (inactive).

Which activation does the source give for `c1ccc(C(CN2CCCCC2)c2ccccc2)cc1` here?
Its activation is -0.78% [percent of saturating CRF peptide response] (inactive).

With `CCCCC(=O)N/N=C/c1c(O)n(CC)c(=S)n(CC)c1=O` as the compound, how does the activation read?
Its activation is 89% (active).

With `Cn1c(O)c(C=NCCCC(=O)O)c(=O)n(C)c1=O` as the compound, how does the activation read?
The activation was 3.61% (inactive).

How did the activation turn out when `COc1cccc(N2C(=O)NC(=O)/C(=C\c3cn(C)c4ccccc34)C2=O)c1` was run?
Its activation is 113% (active).

`COC(=O)C1=C(c2ccc(C(C)=O)cc2)C[C@@H]2CC[C@H]1N2C(=O)NCCNC(C)=O` was tested. Which activation did it give?
Its activation is -2% [percent of saturating CRF peptide response] (inactive).
